Data: PubChem BioAssay (Tox21)
Unmarked numbers belong to inactive results. Records with an inconclusive call do not appear. A call without a number means that no potency is given here. Active and inactive are the calls of the source. Unless noted, calls follow the shape of the dose curve; as a rule, active = well fitted curve in the direction sought with a large enough effect in the repeat runs; inconclusive = weak or mixed curves; inactive = no such curve, though single readings can be large; an effect the other way counts as inactive or inconclusive.

How the values were obtained:
[1] = qHTS assay for small molecule agonists of the p53 signaling pathway (AID 651631; calls by dose curve; also: nearly all actives have a fitted effect of over 15% in size; also: potency is read from the fitted curve at half-maximal effect)
Summary of the method: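 Beta-lactamase reporter activity under p53 response elements was quantified in HCT-116 cells by FRET fluorescence, following 16 h incubation with test compounds at 37 °C and 2 h substrate development at room temperature.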

[2] = qHTS assay for small molecules that induce genotoxicity in human embryonic kidney cells expressing luciferase-tagged ATAD5 (AID 651632); also: nearly all actives have a fitted effect of over 15% in size
Summary of the method: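 Cells were seeded at 2,000 per well, dosed with compound, and incubated 16 hr at 37C in 5% CO2. Luciferase activity was then quantified after a 30 min room-temperature incubation with Amplite.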

[3] = qHTS assay for small molecule agonists of the p53 signaling pathway - cell viability (AID 651633; calls by dose curve; also: nearly all actives have a fitted effect of over 30% in size; also: potency is read from the fitted curve at half-maximal effect)
Summary of the method: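 p53RE-bla cells were treated with compound for 16 hours at 37 C. Cytotoxicity was then measured as CellTiter-Glo luminescence after 30 min at room temperature.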

[4] = qHTS assay for small molecules that induce genotoxicity in human embryonic kidney cells expressing luciferase-tagged ATAD5 - cell viability (AID 651634; calls by dose curve; also: nearly all actives have a fitted effect of over 25% in size; also: potency is read from the fitted curve at half-maximal effect)
Summary of the method: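 Cells (HEK293T, luciferase-tagged ATAD5) are seeded at 2,000 per well, dosed with compound or DMSO vehicle, and incubated 15.5 hr at 37C and 5% CO2. CellTiter-Fluor is added for 30 min before fluorescence is measured.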

[5] = qHTS assay for small molecule disruptors of the mitochondrial membrane potential - cell viability (AID 720634; calls by dose curve;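 also: human HepG2 liver cancer cells; series mostly up to about 83 µM; nearly all actives have a fitted effect of over 20% in size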)
Summary of the method: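 Cytotoxicity was measured by ATP quantitation in HepG2 wells that had first been treated with compound for 1 hr and stained with m-MPI dye; CellTiter-Glo incubation was 30 min at room temperature.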

[6] = qHTS assay for small molecule disruptors of the mitochondrial membrane potential (AID 720635)
Summary of the method: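 HepG2 cells exposed to compound 1 hr at 37C, then Mito-MPS dye 30 min. Ratio read of aggregate (540/590 nm) versus monomer (490/535 nm) fluorescence.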

[7] = qHTS assay to test for compound auto fluorescence at 590 nm (red) in HepG2 cells (AID 720674)
Summary of the method: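 Fluorescence at 590 nm emission following 540 nm excitation was recorded from HepG2 wells one hour after compound transfer, with DMSO-only wells as vehicle and Rose Bengal sodium equivalency as the scale.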

[8] = qHTS assay to test for compound auto fluorescence at 535 nm (green) in HepG2 cells (AID 720675)
[9] = qHTS assay to test for compound auto fluorescence at 590 nm (red) in HEK293 cells (AID 720679)
Summary of the method: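 Autofluorescence equivalency to Rose Bengal sodium, 540/590nm, in HEK293 cells exposed overnight to 23 nL compound per well.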

[10] = qHTS assay to test for compound auto fluorescence at 535 nm (green) in HEK293 cells (AID 720680)
[11] = qHTS assay to test for compound auto fluorescence at 460 nm (blue) in HEK293 cell free culture (AID 720681)
Summary of the method: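 Compounds were added to cell-free DMEM with 10% FBS and fluorescence read directly. The blue channel used 405 nm excitation and 460 nm emission, with triamterene as the reference fluorophore.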

[12] = qHTS assay to test for compound auto fluorescence at 535 nm (green) in HEK293 cell free culture (AID 720682)
Summary of the method: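 Each library compound, or DMSO control, is added by pintool to medium alone, comprising DMEM and 10% FBS. Emission at 535 nm following 485 nm excitation is quantified against fluorescein.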

[13] = qHTS assay to test for compound auto fluorescence at 590 nm (red) in HEK293 cell free culture (AID 720683)
Summary of the method: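 Cell-free wells of DMEM with 10% FBS received compound, and intrinsic fluorescence was read at excitation/emission 540/590 nm. Values expressed as equivalence to Rose Bengal sodium.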

[14] = qHTS assay to test for compound auto fluorescence at 590 nm (red) in HepG2 cell free culture (AID 720684)
Summary of the method: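 Auto fluorescence equivalency versus Rose Bengal sodium, red channel Ex/Em 540/590 nm; compounds in cell-free MEM/10% FBS; DMSO vehicle control.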

[15] = qHTS assay to test for compound auto fluorescence at 460 nm (blue) in HepG2 cell free culture (AID 720685)
Summary of the method: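 Cell-free plates of MEM plus 10% FBS received 23 nL compound or DMSO vehicle; blue-channel (405/460 nm) intensity scored against triamterene as reference fluorophore.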

[16] = qHTS assay to test for compound auto fluorescence at 535 nm (green) in HepG2 cell free culture (AID 720686)
[17] = qHTS assay to test for compound auto fluorescence at 460 nm (blue) in HepG2 cells (AID 720687)
Summary of the method: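 HepG2 cells in MEM with 10% FBS, attached overnight at 37 C, were exposed to compound or DMSO for 1 hr at 37 C, 5% CO2. Blue fluorescence was read at 405/460 nm, with triamterene as reference fluorophore.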

[18] = qHTS assay to test for compound auto fluorescence at 460 nm (blue) in HEK293 cells (AID 720678)
Summary of the method: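 Auto fluorescence in the blue band was quantified as triamterene equivalency. HEK293 cells were seeded at 2,000/well, dosed after a 4-5 hr attachment, and kept overnight at 37C before the 405/460 nm reading.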

[19] = target: Glucocorticoid receptor (Homo sapiens) (UniProt P04150); test: qHTS assay to identify small molecule agonists of the glucocorticoid receptor (GR) signaling pathway (AID 720691; active = well fitted activation curve with a large enough effect in the signal ratio in the repeat runs, not every such curve was filed as active; the % refers to the signal ratio)
Summary of the method: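 Steps: seed GR-bla HeLa cells, incubate 4 h at 37 C/5% CO2; pin-transfer DMSO-dissolved compounds; incubate 18 h at 37 C; add LiveBLAzer B/G FRET substrate; after 2 h at room temperature, measure fluorescence.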

[20] = target: Glucocorticoid receptor (Homo sapiens) (UniProt P04150); test: qHTS assay to identify small molecule antagonists of the glucocorticoid receptor (GR) signaling pathway (AID 720692; active = well fitted inhibition curve with a large enough effect in the signal ratio in the repeat runs, not every such curve was filed as active; the % refers to the signal ratio)
Summary of the method: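 Antagonism was scored as loss of dexamethasone-driven (5 nM final) reporter signal in HeLa cells bearing a glucocorticoid response element–beta-lactamase construct, after 18 h compound exposure at 37 C and 2 h FRET substrate loading.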

Chain of Glucocorticoid receptor (Homo sapiens) (P04150 whole entry, looked up): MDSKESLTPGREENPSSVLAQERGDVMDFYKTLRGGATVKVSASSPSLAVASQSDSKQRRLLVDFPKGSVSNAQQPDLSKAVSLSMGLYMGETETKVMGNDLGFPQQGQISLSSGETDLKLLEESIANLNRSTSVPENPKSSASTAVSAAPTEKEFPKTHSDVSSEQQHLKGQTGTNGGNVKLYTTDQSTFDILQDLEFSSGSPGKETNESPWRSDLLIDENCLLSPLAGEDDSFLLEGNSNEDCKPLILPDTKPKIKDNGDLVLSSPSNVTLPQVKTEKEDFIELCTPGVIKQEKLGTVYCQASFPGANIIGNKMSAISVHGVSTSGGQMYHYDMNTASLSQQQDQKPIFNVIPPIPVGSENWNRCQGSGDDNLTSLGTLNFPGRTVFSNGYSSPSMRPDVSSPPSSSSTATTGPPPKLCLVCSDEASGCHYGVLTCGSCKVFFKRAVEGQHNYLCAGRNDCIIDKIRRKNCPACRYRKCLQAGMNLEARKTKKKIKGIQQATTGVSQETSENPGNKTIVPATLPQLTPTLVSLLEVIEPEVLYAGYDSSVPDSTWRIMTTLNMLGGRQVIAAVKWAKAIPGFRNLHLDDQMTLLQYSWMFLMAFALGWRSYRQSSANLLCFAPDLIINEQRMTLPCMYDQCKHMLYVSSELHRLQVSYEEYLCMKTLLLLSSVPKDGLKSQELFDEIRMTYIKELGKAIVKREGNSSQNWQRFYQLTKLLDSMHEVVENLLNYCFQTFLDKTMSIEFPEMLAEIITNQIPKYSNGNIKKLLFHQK

SMILES: CCCCCCCC/C=C\CCCCCCCCCCCC(=O)O
- Potency [1]: inactive
- Potency [2]: inactive
- Potency [3]: inactive
- Potency [4]: inactive
- Potency [5]: inactive
- Potency [6]: inactive
- outcome [7]: inactive
- outcome [8]: inactive
- outcome [9]: inactive
- outcome [10]: inactive
- Potency [11]: inactive
- outcome [12]: inactive
- outcome [13]: inactive
- outcome [14]: inactive
- Potency [15]: inactive
- outcome [16]: inactive
- Potency [17]: inactive

SMILES: CCC(C)COC(=O)CC(C)C (stereo not drawn)
- Potency [1]: inactive
- Potency [2]: inactive
- Potency [3]: inactive
- Potency [4]: inactive
- Potency [5]: inactive
- outcome [7]: inactive
- outcome [8]: inactive
- Potency [18]: inactive
- outcome [9]: inactive
- outcome [10]: inactive
- Potency [11]: inactive
- outcome [12]: inactive
- outcome [13]: inactive
- outcome [14]: inactive
- Potency [15]: inactive
- outcome [16]: inactive

SMILES: O=[N+]([O-])c1ccc(Nc2ccc(Nc3ccccc3)c(S(=O)(=O)O)c2)c([N+](=O)[O-])c1
- Potency [1]: inactive
- Potency [2]: inactive
- Potency [3]: inactive
- Potency [5]: inactive
- outcome [7]: inactive
- outcome [8]: inactive
- Potency [18]: inactive
- outcome [9]: inactive
- outcome [10]: inactive
- Potency [11]: inactive
- outcome [12]: inactive
- outcome [13]: inactive
- outcome [14]: inactive
- Potency [15]: inactive
- outcome [16]: inactive
- Potency [17]: inactive
- Potency [19]: inactive

SMILES: CC(O)c1ccccc1 (stereo not drawn)
- Potency [1]: inactive
- Potency [2]: inactive
- Potency [3]: inactive
- Potency [4]: inactive
- Potency [5]: inactive
- outcome [7]: inactive
- outcome [8]: inactive
- outcome [9]: inactive
- outcome [10]: inactive
- Potency [11]: inactive
- outcome [12]: inactive
- outcome [13]: inactive
- outcome [14]: inactive
- Potency [15]: inactive
- outcome [16]: inactive
- Potency [17]: inactive

SMILES: O=C1NCCN1CCO
- Potency [1]: inactive
- Potency [2]: inactive
- Potency [3]: inactive
- Potency [5]: inactive
- Potency [6]: inactive
- outcome [7]: inactive
- outcome [8]: inactive
- Potency [18]: inactive
- outcome [9]: inactive
- outcome [10]: inactive
- Potency [11]: inactive
- outcome [12]: inactive
- outcome [13]: inactive
- Potency [15]: inactive
- outcome [16]: inactive
- Potency [17]: inactive

SMILES: CCOC(=O)/C=C/C(=O)OCC
- Potency [1]: inactive
- Potency [2]: inactive
- Potency [3]: inactive
- Potency [5]: inactive
- Potency [6]: inactive
- outcome [7]: inactive
- outcome [8]: inactive
- Potency [18]: inactive
- outcome [9]: inactive
- outcome [10]: inactive
- Potency [11]: inactive
- outcome [12]: inactive
- outcome [13]: inactive
- outcome [14]: inactive
- Potency [15]: inactive
- outcome [16]: inactive
- Potency [17]: inactive
- Potency [19]: inactive
- Potency [20]: inactive

SMILES: CCCCCCCCCCC(=O)O
- Potency [1]: inactive
- Potency [2]: inactive
- Potency [3]: inactive
- Potency [4]: inactive
- Potency [5]: inactive
- outcome [7]: inactive
- outcome [8]: inactive
- Potency [18]: inactive
- outcome [9]: inactive
- outcome [10]: inactive
- Potency [11]: inactive
- outcome [12]: inactive
- outcome [13]: inactive
- outcome [14]: inactive
- Potency [15]: inactive
- Potency [19]: inactive

SMILES: C[C@@H](O[C@H]1OCCN(Cc2n[nH]c(=O)[nH]2)[C@H]1c1ccc(F)cc1)c1cc(C(F)(F)F)cc(C(F)(F)F)c1
- Potency [1]: 29.8 µM (active)
- Potency [2]: inactive
- Potency [3]: 23.7 µM (active)
- Potency [4]: 23.7 µM (active)
- Potency [5]: inactive
- outcome [7]: inactive
- outcome [8]: inactive
- Potency [18]: inactive
- outcome [9]: inactive
- outcome [10]: inactive
- Potency [11]: inactive
- outcome [12]: inactive
- outcome [13]: inactive
- Potency [15]: inactive
- outcome [16]: inactive
- Potency [17]: inactive
